# Assay outcomes: PubChem, University of Kansas High Throughput Screening Laboratory
# The sample as a whole holds a higher share of hits than the screen did.
# mHTT-CaM PPI inh – mutant huntingtin-calmodulin interaction inhibitors – biochemical, AlphaScreen, primary screen; 190,000 compounds, 3.6% hits; AID 1671202, 2021; AlphaScreen His-mHTT/GST-CaM binding, luminescence; inhibition, % at 15 µM
# Pf apPOL inh – Pf-apPOL inhibitors, biochemical, fluorescence; inhibition, % at 10 µM; 210,000 compounds, 0.25% hits; Recombinant Pf-apPOL, molecular beacon fluorescence, 1.5 h; Plasmodium falciparum apicoplast DNA polymerase (apPOL); AID 1794808, 2022
# Numbers stand for hits; - = inactive; . = no result shown. Rule as the data show it: active = inhibition above about 50%; inactive = the rest.
SMILES,mHTT-CaM PPI inh,Pf apPOL inh
Cc1cc(C)c2c(=O)n(C(=O)c3cccs3)sc2n1,.,100
COc1ccc(N2CCN(c3ncc4c(n3)CCN(Cc3cccc(F)c3)C4)CC2)cc1,51,-
Cc1ccc(-n2ncc3c(NC(C)(C)C)ncnc32)cc1,-,-
O=C(Nc1c2c(nn1-c1ccc(F)cc1)CS(=O)(=O)C2)c1ccc(Cl)c([N+](=O)[O-])c1,-,-
O=[N+]([O-])c1cc(C(F)(F)F)ccc1Oc1ccc(-c2nnco2)cc1,.,-
O=C(NNC(=O)c1cc2cc(Br)ccc2oc1=O)c1ccc(O)cc1O,54.5,72.7
COc1cccc(NC(=O)N2CCC3(CC2)Nc2cc(F)ccc2-n2cccc23)c1,-,-
O=C(Nc1cccnc1)C1CC(c2ccc(Cl)cc2)=NO1 (configuration not stated),-,-
COc1ccc(Oc2cc(Cl)nc(N)n2)cc1,-,-
COc1cc2c(cc1OC)/C(=C/[N+](=O)[O-])NC(C)(C)C2,-,-
COc1ccc(CN2CC(C(=O)NCCCN3CCN(C)CC3)CC2=O)cc1 (configuration not stated),-,-
Cc1cccc(-c2cc3n(n2)CCCN(C(=O)CCCc2ccccc2)C3)c1,56,-
Cc1cc(C)c2nc3s/c(=C\c4cc5c(cc4[N+](=O)[O-])OCO5)c(=O)n3c2c1,-,-
O=C(c1cccc(Cl)c1)N1CCC(=O)N([C@H](COCc2cccc(Cl)c2)Cc2ccccc2)CC1,100,-
CC(C)N(CC#CC(C)(C)O)Cc1ccccc1,-,-
O=C(c1cccs1)N1N=C(c2cccs2)CC1c1cc([N+](=O)[O-])ccc1O (configuration not stated),-,-
CC(=O)COc1ccc2c(C)c(Cc3ccccc3)c(=O)oc2c1,-,-
O=C1/C(=C/c2ccc([N+](=O)[O-])cc2)C=C(c2ccccc2)N1c1ccc(O)cc1,59,-
CN1C(=O)CCC2(CN(C)S(=O)(=O)c3cccc(F)c3)CCCC12 (configuration not stated),-,-
CCc1ccc(NC(=O)CSc2nnc(-c3ccco3)c(-c3ccco3)n2)cc1,92.0,-
CCOc1ccc(N=C2C(=O)Nc3ccc(C)c(Br)c32)cc1,57,-
O=C(C1CCCN(Cc2cccc(Cl)c2)C1)N1CCc2ccccc2C1 (configuration not stated),-,-
CCCCC(=O)NC(c1cccs1)c1cc([N+](=O)[O-])c2cccnc2c1O (configuration not stated),96,-
CC1=C(C(=O)NCCN2CCCCCC2)C2(CCCCC2)OC1=O,-,-
CC1CCc2cc(F)ccc2N1C(=O)C12CCC(C)(C(=O)C1)C2(C)C (configuration not stated),-,-
SMILES,mHTT-CaM PPI inh,Pf apPOL inh
COc1ccccc1C1=NN(C(=O)CN2CCC(C)CC2)C(c2cccc(F)c2)C1 (configuration not stated),-,-
Cc1cc(Cn2cnc3c2C[C@@H](C(=O)O)N(C(=O)C(c2ccccc2)c2ccccc2)C3)ccc1N,.,-
COc1ccc(OC)c(NC(=O)c2c(NC(=O)c3ccccc3F)sc3c2CCCC3)c1,-,-
Cc1cc(Cl)ccc1NC(=O)N1CCN(C2=CC3=NC(C)CN3C=N2)CC1 (configuration not stated),-,-
CCc1ccc(-n2cnc3cc(C(=O)NCC4CCCO4)ccc32)cc1 (configuration not stated),-,-
Cc1cccnc1NC(=O)COc1ccc(Br)cc1,-,-
COc1ccc(C=NCCN2Cc3ccccc3C2=O)cc1OC,-,-
Cc1cc(Cl)cc2sc(N(CCCn3ccnc3)C(=O)c3cccs3)nc12,82,-
O=C(O)c1ccc(CN2CCOCC2)cc1,-,-
CC(=O)N(CCN1CCOCC1)c1nc2c(C)cc(Cl)cc2s1,-,-
CC1(C)OC2OC(C(=O)Nc3ccc(OC(F)(F)F)cc3)C3OC(C)(C)OC3C2O1 (configuration not stated),-,-
Cc1ccc(C)c(S(=O)(=O)N=C2C=CC(=O)C=C2)c1,51,-
COc1cccc(C2CC(=O)Nc3cc(C)c(C)cc32)c1 (configuration not stated),-,-
CC1=C(C(=O)N2CCCCC2)C(c2ccc(Br)cc2)n2c(nc3ccccc32)N1 (configuration not stated),-,-
O=[N+]([O-])c1cc(Br)c(O)c(/C=C/c2ccc3cccc(O)c3n2)c1,82.8,-
CCC(=O)N1CCN(c2nc3c(s2)c(C)nn3-c2ccccc2)CC1,-,-
O=S(=O)(Nc1ccc(Nc2ccccc2)cc1)c1ccccc1,88,-
COC(=O)C1CN(C2CCCC2)CCS(=O)(=O)N1Cc1cn(Cc2ccccc2)nn1 (configuration not stated),-,-
COc1ccc(-c2noc(C3CCN(CC(=O)Nc4ccccc4C)CC3)n2)cc1,66,-
COc1ccc(Cn2c(C(C)C)nc3ccccc32)cc1OC,-,-
COc1ccc(S(=O)(=O)N(C)C)cc1OC,-,-
